# Results as given in PubChem BioAssay AID1159580 (chemical genetic matrix, 2015).
# About 2,000 (36%) of roughly 5,500 compounds were called active. Not shown: some 18% with an inconclusive outcome. The list shows a part of the results. A number with no mark means an inactive call. Cut-off read from the data, not from the text of the source: active = normalized growth mostly below about 0.91 (no sharp cut-off); inconclusive = no clear call, values can overlap the other calls; inactive = mostly above about 0.92.
# Assay: chemical genetic growth profiling, strain panel (AID 1159580);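 note: tested at 20 µM; growth read once vehicle control cultures reached saturation at 30 °C; 1 = growth at the plate median or of vehicle wells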
# Conditions: S. cerevisiae deletion strains, growth OD
# [1] = locus YDL101C, strain DUN1, stronger effect = lower value
# [2] = locus YHR030C, strain SLT2, stronger effect = lower value
smiles,measurement,setting,value
COC(=O)c1sccc1NS(=O)(=O)c1cc(Cl)cc(Cl)c1,normalized growth,"locus YAR019C, strain CDC15, stronger effect = lower value",0.955
same,normalized growth,"locus YBL105C, strain PKC1, stronger effect = lower value",0.946
same,normalized growth,"locus YBR135W, strain CKS1, stronger effect = lower value",0.958
same,normalized growth,"locus YBR136W, strain MEC1, stronger effect = lower value",0.951
same,normalized growth,"locus YBR160W, strain CDC28, stronger effect = lower value",0.947
same,normalized growth,"locus YDL017W, strain CDC7, stronger effect = lower value",0.954
same,normalized growth,"locus YDL028C, strain MPS1, stronger effect = lower value",0.958
same,normalized growth,[1],0.949
same,normalized growth,"locus YDL108W, strain KIN28, stronger effect = lower value",0.961
same,normalized growth,"locus YDL132W, strain cdc53, stronger effect = lower value",0.958
same,normalized growth,"locus YDL214C, strain PRR2, stronger effect = lower value",0.975
same,normalized growth,"locus YDR052C, strain DBF4, stronger effect = lower value",0.957
same,normalized growth,"locus YDR054C, strain cdc34, stronger effect = lower value",0.944
same,normalized growth,"locus YDR226W, strain ADK1, stronger effect = lower value",0.954
same,normalized growth,"locus YDR477W, strain SNF1, stronger effect = lower value",0.977
same,normalized growth,"locus YER123W, strain YCK3, stronger effect = lower value",0.994
same,normalized growth,"locus YER133W, strain GLC7, stronger effect = lower value",0.987
same,normalized growth,"locus YFL009W, strain cdc4, stronger effect = lower value",0.954
same,normalized growth,"locus YFL029C, strain CAK1, stronger effect = lower value",0.951
same,normalized growth,"locus YFR003C, strain YPI1, stronger effect = lower value",0.957
same,normalized growth,"locus YFR019W, strain FAB1, stronger effect = lower value",0.967
same,normalized growth,"locus YFR028C, strain CDC14, stronger effect = lower value",0.958
same,normalized growth,"locus YGR040W, strain KSS1, stronger effect = lower value",0.981
same,normalized growth,"locus YGR052W, strain FMP48, stronger effect = lower value",1.05
same,normalized growth,"locus YGR092W, strain DBF2, stronger effect = lower value",0.948
same,normalized growth,[2],1.04
same,normalized growth,"locus YHR079C, strain IRE1, stronger effect = lower value",1.01
same,normalized growth,"locus YHR082C, strain KSP1, stronger effect = lower value",1.06
same,normalized growth,"locus YHR205W, strain SCH9, stronger effect = lower value",0.992
same,normalized growth,"locus YIL147C, strain SLN1, stronger effect = lower value",0.955
same,normalized growth,"locus YJL095W, strain BCK1, stronger effect = lower value",1.07
same,normalized growth,"locus YJL128C, strain PBS2, stronger effect = lower value",0.925
same,normalized growth,"locus YJL157C, strain FAR1, stronger effect = lower value",0.976
same,normalized growth,"locus YJR016C, strain ILV3, stronger effect = lower value",0.959
same,normalized growth,"locus YJR066W, strain TOR1 (second series), stronger effect = lower value",1.01
same,normalized growth,"locus YJR066W, strain TOR1, stronger effect = lower value",1.06
same,normalized growth,"locus YKL048C, strain ELM1, stronger effect = lower value",0.939
same,normalized growth,"locus YKL067W, strain YNK1, stronger effect = lower value",0.973
same,normalized growth,"locus YKL101W, strain HSL1, stronger effect = lower value",0.959
same,normalized growth,"locus YKL193C, strain SDS22, stronger effect = lower value",0.958
same,normalized growth,"locus YKL203C, strain TOR2, stronger effect = lower value",1.05
same,normalized growth,"locus YLR113W, strain HOG1, stronger effect = lower value",0.92
same,normalized growth,"locus YLR133W, strain CKI1, stronger effect = lower value",0.962
same,normalized growth,"locus YLR403W, strain SFP1, stronger effect = lower value",0.996
same,normalized growth,"locus YML070W, strain DAK1, stronger effect = lower value",0.991
same,normalized growth,"locus YMR001C, strain CDC5, stronger effect = lower value",0.949
same,normalized growth,"locus YMR205C, strain PFK2 (second series), stronger effect = lower value",0.978
same,normalized growth,"locus YMR277W, strain FCP1, stronger effect = lower value",0.96
same,normalized growth,"locus YNL006W, strain LST8, stronger effect = lower value",0.96
same,normalized growth,"locus YNL020C, strain ARK1, stronger effect = lower value",0.964
same,normalized growth,"locus YNL161W, strain CBK1, stronger effect = lower value",0.954
same,normalized growth,"locus YNL183C, strain NPR1, stronger effect = lower value",1.02
same,normalized growth,"locus YNL207W, strain RIO2, stronger effect = lower value",0.955
same,normalized growth,"locus YNL222W, strain SSU72, stronger effect = lower value",0.953
same,normalized growth,"locus YNL307C, strain MCK1 (second series), stronger effect = lower value",0.956
same,normalized growth,"locus YOL078W, strain AVO1, stronger effect = lower value",0.963
same,normalized growth,"locus YOL136C, strain PFK27, stronger effect = lower value",0.996
same,normalized growth,"locus YOR061W, strain CKA2, stronger effect = lower value",0.979
same,normalized growth,"locus YOR119C, strain RIO1, stronger effect = lower value",1.03
same,normalized growth,"locus YOR231W, strain MKK1, stronger effect = lower value",0.986
same,normalized growth,"locus YOR329C, strain SCD5, stronger effect = lower value",0.961
same,normalized growth,"locus YPL031C, strain PHO85, stronger effect = lower value",0.987
same,normalized growth,"locus YPL153C, strain RAD53, stronger effect = lower value",1.01
same,normalized growth,"locus YPL204W, strain HRR25, stronger effect = lower value",0.975
same,normalized growth,"locus YPL209C, strain IPL1, stronger effect = lower value",0.947
same,normalized growth,"locus YPL256C, strain CLN2, stronger effect = lower value",0.963
same,normalized growth,"locus YPR025C, strain CCL1, stronger effect = lower value",0.957
same,normalized growth,"locus YPR106W, strain ISR1, stronger effect = lower value",0.945
same,normalized growth,"locus YPR111W, strain DBF20, stronger effect = lower value",0.935
same,normalized growth,"strain NNK1, stronger effect = lower value",0.948
same,normalized growth,"strain TSCII, stronger effect = lower value",0.952
COCc1cc(=O)n2[nH]c(C(C)(C)C)cc2n1,normalized growth,"locus YAL013W, strain DEP1, stronger effect = lower value",1.01
same,normalized growth,"locus YBR229C, strain ROT2, stronger effect = lower value",0.986
same,normalized growth,[1],0.996
same,normalized growth,"locus YDR150W, strain NUM1, stronger effect = lower value",1.04
same,normalized growth,"locus YEL061C, strain CIN8, stronger effect = lower value",0.939
same,normalized growth,"locus YGR078C, strain PAC10, stronger effect = lower value",1.01
same,normalized growth,[2],1.07
same,normalized growth,"locus YHR087W, strain rtc3, stronger effect = lower value",1.01
same,normalized growth,"locus YJL187C, strain SWE1, stronger effect = lower value",0.162 (active)
same,normalized growth,"locus YJR043C, strain POL32, stronger effect = lower value",1.04
same,normalized growth,"locus YJR075W, strain HOC1, stronger effect = lower value",1.01
same,normalized growth,"locus YLR039C, strain RIC1, stronger effect = lower value",1.02
same,normalized growth,"locus YLR058C, strain SHM2 (second series), stronger effect = lower value",0.988
same,normalized growth,"locus YLR085C, strain ARP6, stronger effect = lower value",0.959
same,normalized growth,"locus YLR262C, strain YPT6, stronger effect = lower value",1.03
same,normalized growth,"locus YML094W, strain GIM5, stronger effect = lower value",0.986
same,normalized growth,"locus YMR219W, strain ESC1, stronger effect = lower value",0.996
same,normalized growth,"locus YMR263W, strain SAP30, stronger effect = lower value",1.04
same,normalized growth,"locus YNL153C, strain GIM3, stronger effect = lower value",1.02
same,normalized growth,"locus YNL298W, strain CLA4 (second series), stronger effect = lower value",0.965
same,normalized growth,"locus YNL322C, strain KRE1, stronger effect = lower value",0.999
same,normalized growth,"locus YNR030W, strain Alg12, stronger effect = lower value",1.01
same,normalized growth,"locus YPL055C, strain LGE1, stronger effect = lower value",1.08
same,normalized growth,"locus YPL241C, strain CIN2, stronger effect = lower value",0.977
same,normalized growth,"locus YPR135W, strain CTF4, stronger effect = lower value",1.14
